Over roughly 1,000 compounds, “relative growth in counter assay (no AraC = 100%, AraC + DMSO = 0%)” has its median near -1.1; the highest 2% begin near 20. For the sample, the highest values were picked, then their nearest neighbours and some compounds at random.
Test system: HEK293FT dCK*-only
Experiment: relative growth in counter assay (no AraC = 100%, AraC + DMSO = 0%); higher = more growth rescue independent of IKZF1
Details: compound concentration: 5 uM; AraC concentration: 0.3 uM; overnight pretreatment + 4 days AraC
Description: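 Growth recovery screen of the molecular-glue-like (Specs) library. HEK293FT cells expressing a dCK*-IKZF1 fusion (primary) or dCK* alone (counter) were pretreated overnight with compound at 5 uM, then given 0.3 uM AraC for 4 days. Hoechst nuclei were counted by imaging. Primary: normalised to pomalidomide (100%) and DMSO (0%), mean of 2 replicates. Counter: normalised to no-AraC (100%) and AraC+DMSO (0%), single replicate.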

SMILES | relative growth in counter assay
Cc1csc(Nc2cccc(C3CCCN3CC(N)=O)n2)n1 (stereo not given) | 16.8%
Cc1csc(Nc2cccc(C3CN(C(=O)Cn4nc(C)ccc4=O)CCO3)n2)n1 (stereo not given) | -2.02%
Cc1cc(NS(=O)(=O)c2ccc(NC(=O)COc3ccc(C(C)C)cc3)cc2)nc(C)n1 | -0.57%
CCC(C)C(=O)Nc1ccc(S(=O)(=O)Nc2nccc(C)n2)cc1 (stereo not given) | -7.22%
Cc1ccc(C(C)(C)C(=O)N2CCCC2c2cccc(Nc3ncc(C)s3)n2)cc1 (stereo not given) | -21%
CCCc1cnc(Nc2cccc(C3CCN(C(=O)[C@@H]4CCCCN4)CC3)n2)s1 | -21.3%
O=S(=O)(Nc1ncccn1)c1ccc(-n2cnnn2)cc1 | -1.47%
Cc1cc(NS(=O)(=O)c2ccc(NC(=O)C3COc4ccccc4O3)cc2)nc(C)n1 (stereo not given) | -10.4%
O=C(Nc1ccc(S(=O)(=O)Nc2ncccn2)cc1)c1ccccc1Br | -0.83%
CCOCCC(=O)Nc1ccc(S(=O)(=O)Nc2nccc(C)n2)cc1 | -2.85%
CCOCC(=O)Nc1ccc(S(=O)(=O)Nc2ncccn2)cc1 | -2.18%
O=C(/C=C/c1ccccc1)N1CCCC1c1csc(Nc2ccccn2)n1 (stereo not given) | -3.28%
CCOC(=O)c1nc[nH]c1C(=O)N1CCOC(c2cccc(Nc3ncc(C)s3)n2)C1 (stereo not given) | -2.22%
Cc1csc(Nc2cccc(C3CN(C(=O)COc4c(C)cccc4C)CCO3)n2)n1 (stereo not given) | 1.27%
O=C(Nc1ccc(S(=O)(=O)Nc2ccccn2)cc1)c1ccco1 | 4.23%
COc1cccc(CC(=O)N2CCC(c3cccc(Nc4nc(C)c(C)s4)n3)CC2)c1 | 2.52%
Cc1ccc(S(=O)(=O)Nc2ccc(S(=O)(=O)Nc3nccc(C)n3)cc2)cc1 | -5.66%
O=C(Nc1ccc(S(=O)(=O)Nc2ccccn2)cc1)c1cc2ccccc2o1 | -2.82%
Cc1cc(C)nc(NS(=O)(=O)c2ccc(NC(=O)CCN3C(=O)c4ccccc4C3=O)cc2)n1 | -7.05%
COc1cccc(C(=O)Nc2ccc(S(=O)(=O)Nc3cc(C)nc(C)n3)cc2)c1 | 0.7%
Cc1cnc(NC(=O)CN2CCC(c3cccc(Nc4ncc(C)s4)n3)CC2)s1 | -16.5%
COC1CCCC(C(=O)N2CCOC(c3cccc(Nc4ncc(C)s4)n3)C2)C1 (stereo not given) | -9.41%
Cc1csc(Nc2cccc(CC3CCN(CC(=O)N(C)C)CC3)n2)n1 | 7.9%
CCCc1cnc(Nc2cccc(C3CCN(C(=O)[C@@H](N)C(C)O)CC3)n2)s1 (stereo not given in full) | -24.9%
CN(C)CC(=O)N1CCCC1c1cccc(Nc2nccs2)n1 (stereo not given) | -0.55%
